According to the OligoGym collection:

target: TMEM231; assay: pooled miR-30 sensor sort-seq; sequence = guide strand; details: shRNA

Going from TAGCATTAATCACAAATGGAGC to TTCTGAAACACGAAGATCTTGA, the sensor-assay potency score (higher = more potent) rises from -1.05 to 0.224.

Compared with TTCTTCTCTAGTCGAAACGAGC, TCTCTAGTCGAAACGAGCGGGA is higher in sensor-assay potency score (higher = more potent): -1.58 for the first, -0.413 for the second.

Compared with TAAGAAATGACTTCCACAGGGT, TAATCGATAGGAGAAAGTCAGG is lower in sensor-assay potency score (higher = more potent): 0.705 for the first, -1.54 for the second.

target: TMEM42; assay: as above; details: shRNA

Going from TAATACATAAGCATGACACAGA to TAGCCCAGGAAGGCCGAGCTGA, the sensor-assay potency score (higher = more potent) falls from 0.407 to -1.22.

Compared with AAACCCATGCTCACCTCGCTGC, TGGATTAGGGTGAGTCCGCAGA is lower in sensor-assay potency score (higher = more potent): -0.311 for the first, -1.31 for the second.

Compared with AATAAGGAACACTCCTCCCCAC, TAGAGTTACATGACTGGCTTTT is lower in sensor-assay potency score (higher = more potent): 0.0225 for the first, -0.949 for the second.

First: TACGCGGTCGCGGACACGGCGC
Second: TTGAATACGCCCCAAAAGCGGC
The sensor-assay potency score (higher = more potent) of the first is lower: -1.65 for the first, -1.46 for the second.

First: TTGAAAAAGTCACTGTGACAGA
Second: TAGAACACTGCTGCAGCTGCAC
The sensor-assay potency score (higher = more potent) of the first is lower: -0.719 for the first, -0.354 for the second.

Compared with TAAACCCATGCTCACCTCGCTG, TCCATACAGCACATAGCCCAGG is lower in sensor-assay potency score (higher = more potent): -1.26 for the first, -1.77 for the second.

target: TMEM70; assay: as above; details: shRNA

Compared with TTTCACACCAAACACTGCTCGG, TAACAATCAGTCACTAACGGAA is lower in sensor-assay potency score (higher = more potent): -0.271 for the first, -0.91 for the second.

Compared with TGGTGAAACACTGTACTCGTTT, TAGCATTGTAGGTAATGGCTTT is higher in sensor-assay potency score (higher = more potent): -0.765 for the first, -0.0699 for the second.

First: TTTTGTAATAAAGTGAAGCAGC
Second: TACAATCGAATGACATAGCCTT
The sensor-assay potency score (higher = more potent) of the first is lower: -0.766 for the first, 0.02 for the second.

First: TAAACAAACATCATTCTCTGGA
Second: TTTAAGAATCGAACATATCCTT
The sensor-assay potency score (higher = more potent) of the first is lower: 0.0797 for the first, 0.136 for the second.

Compared with TTAACTAACAGTGATTTTGTTT, TTAACAATCAGTCACTAACGGA is lower in sensor-assay potency score (higher = more potent): -0.473 for the first, -0.588 for the second.

Going from TTTATTATAAACAAACATCATT to TTAAGAATCGAACATATCCTTC, the sensor-assay potency score (higher = more potent) rises from -1.08 to -0.465.

target: TMEM8B; assay: as above; details: shRNA

Going from TAGAAGTGGACAGAGAAGGTGT to TCCATGTCGGTCAAGCTGCAGA, the sensor-assay potency score (higher = more potent) falls from 0.765 to -1.7.

First: ATAATTGTGTGTGCGCAGCAGC
Second: TAAGATGCAGACACCACCGCAT
The sensor-assay potency score (higher = more potent) of the first is lower: -0.93 for the first, 0.345 for the second.

First: ATGTAGAAGTAGTTGTCCCGGG
Second: TAGCTGGTAACCACAGCCCCGG
The sensor-assay potency score (higher = more potent) of the first is higher: -0.575 for the first, -1.14 for the second.

Going from TGTAGAAGTAGTTGTCCCGGGT to TAGGTGAGCGCATCTGCACTGT, the sensor-assay potency score (higher = more potent) falls from 0.134 to -0.509.

TGAAGGTGTAGACTGCAGCTTC and TATCTATGCATGACAGTTTGGG are the same in sensor-assay potency score (higher = more potent): -0.202 for the first, -0.202 for the second.
